This is a sample that favours compounds with a hit; in the whole collection about 1.6% have one here.
KCNQ2 enhance = KCNQ2 (rat) channel potentiation; B-score at 10 µM; CHO-K1 KCNQ2, FluxOR thallium flux fluorescence; hits give high values; actives 0.54% (n = 310,000); O88943;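 active means fluorescence ratio B-score at least 3 SD of library B-scores, with initial fluorescence B-score within 3 of them, cut at about 5.3 in these data; same plate scores as AID 2156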;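 further: B-score of peak minus minimum over baseline fluorescence ratio after K+ and Tl+ stimulus; positive B-score means potentiation of KCNQ2 with more thallium influx and brighter signal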
KCNQ2 inh = KCNQ2 (rat) channel inhibition. AID 2156. O88943. B-score at 10 µM. CHO-K1 KCNQ2, FluxOR thallium flux, 20 min; hits give low values. actives 1.1% (n = 310,000);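 active means fluorescence ratio B-score at most minus 3 library SDs, with starting brightness B-score within 2 library SDs, cut at about -5.5 in these data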
Kir21 conf inh = confirmation of mouse Kir2.1 potassium channel inhibitors; shares compounds with KCNQ2 enhance; Kir2.1-expressing cells, FluxOR thallium flux fluorescence; hits give low values; Tl flux remaining, % of negative control (hits give low values), % at 10 µM; actives 41% (n = 2,300);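 active means Primary-screen hit whose thallium flux fell at least 3 control SD below untreated wells in both duplicates, with normal baseline fluorescence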
Target sequence (P35561 whole entry, looked up): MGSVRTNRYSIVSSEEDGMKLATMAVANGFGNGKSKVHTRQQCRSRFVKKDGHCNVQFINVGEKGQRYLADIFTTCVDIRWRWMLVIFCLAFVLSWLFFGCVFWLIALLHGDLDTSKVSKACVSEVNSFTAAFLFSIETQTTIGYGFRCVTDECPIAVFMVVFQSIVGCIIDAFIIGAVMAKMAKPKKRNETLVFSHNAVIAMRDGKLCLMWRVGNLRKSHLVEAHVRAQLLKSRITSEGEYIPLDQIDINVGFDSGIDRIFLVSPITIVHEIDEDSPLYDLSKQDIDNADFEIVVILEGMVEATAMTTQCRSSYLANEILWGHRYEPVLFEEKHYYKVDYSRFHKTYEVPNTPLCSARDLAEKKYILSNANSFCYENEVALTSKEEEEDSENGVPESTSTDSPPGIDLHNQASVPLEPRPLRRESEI
HEK293 Tl flux = counter-screen for Kir2.1 inhibitors: effect in parental HEK293 cells; shares compounds with KCNQ2 enhance; actives 19% (n = 2,300); FluxOR signal as % of negative control (100 = no effect), % at 10 µM; FluxOR thallium flux fluorescence; 0% = unstimulated blank wells;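 active means dye signal at least 3 control SD above or below untreated wells in both duplicates, raw fluorescence within 3, either direction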;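 further: percent is based on the flux ratio of peak minus minimum fluorescence over baseline F0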
CHO-K1 Tl ctr = alters thallium flux in parental CHO-K1 cells, KCNQ2 counter-screen | FluxOR thallium flux fluorescence; zero = vehicle mean+3SD, 100% = vehicle-minus-blank window | shares compounds with KCNQ2 enhance | actives 43% (n = 1,200) | AID 2282 | activity increase over 3SD of controls, % at 10 µM;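 active means signal rise of at least 3 SD above the untreated control mean, in both duplicate wells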;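 further: counter screen of KCNQ2 potentiator hits so any rise reflects channel-independent effects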
KCNQ1 pot spec = selectivity of KCNQ2 potentiators: effect on human KCNQ1; shares compounds with KCNQ2 enhance; CHO KCNQ1 stable, FluxOR thallium flux fluorescence; beyond 3SD, as % of vehicle-control signal; activation over 3SD threshold, % at 10 µM; actives 28% (n = 1,200); AID 2283;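 active means fluorescence ratio rise of at least 3 SD of vehicle wells above their mean, in both replicate wells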
KCNQ2 pot confirm = rat KCNQ2 channel potentiator confirmation | shares compounds with KCNQ2 enhance | CHO-KCNQ2 cells, FluxOR thallium flux fluorescence | potentiation, less the hit threshold, % at 10 µM | actives 68% (n = 1,200);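 active means fluorescence ratio rising 3 SD or more over the vehicle control mean in both replicates, plus primary screen hit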;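 further: peak minus minimum thallium fluorescence divided by baseline after K/Tl stimulus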
Kir2-1 sel = selectivity of KCNQ2 potentiators: effect on mouse Kir2.1; activity over 3SD threshold, % at 10 µM; shares compounds with KCNQ2 enhance; HEK293 Kir2.1, FluxOR thallium flux fluorescence; actives 2% (n = 1,200);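 active means fluorescence ratio rise of at least 3 SD above the vehicle-control mean, seen in both replicates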
KCNQ2 W236L pot = rat KCNQ2 W236L mutant potentiation by KCNQ2 potentiators. shares compounds with KCNQ2 enhance. CHO KCNQ2-W236L, automated patch clamp current. current increase over 3SD of negative controls (%), hits give high values, % at 25 µM. actives 10% (n = 940);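 active means current increase at least 3 SD of the untreated controls above them in both duplicate recordings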
A number is an active result; 0 = inactive; - = no result given.

SMILES | KCNQ2 enhance | KCNQ2 inh | Kir21 conf inh | HEK293 Tl flux | others
Nc1[nH]ncc1S(=O)(=O)c1ccccc1 | - | 0 | - | -
Cc1ccccc1CN1CCN(Cc2ccccc2C(F)(F)F)CC1 | - | 0 | - | -
COc1cccc(-n2cnc3c(sc4nc(N5CCOCC5)c5c(c43)CCCC5)c2=O)c1 | 0 | 0 | - | -
NC(=O)CSc1nnc(-c2cc(-c3ccc(Cl)cc3)nc3ccccc23)o1 | 0 | 0 | - | -
CC12CCC(c3c(C(=O)O)nn(-c4ccccc4)c31)C2(C)C (configuration not stated) | 0 | 0 | - | -
Cn1c(NC(=O)c2cc(-c3ccc4c(c3)OCO4)nc3ccccc23)cc(=O)n(C)c1=O | - | 0 | - | -
COc1ccc(CCN2CCCC(CN(C)Cc3cccc(OC)c3)C2)cc1 (configuration not stated) | 0 | 0 | 33% | 0
Cc1ccc(C(C)C)c(OCC(O)CN2CCc3ccccc3C2)c1 (configuration not stated) | - | 0 | 63% | 0
COc1cc(OC)c(OC)cc1CNCc1ccco1 | 0 | 0 | - | -
COc1ccc(NC(=O)CSc2nnc(-c3ccoc3C)n2CCc2ccccc2)cc1 | - | 0 | - | -
Cc1ccc(-n2nc3c(=O)n(CCCC(=O)NCc4ccco4)nc(C)c3c2C)cc1 | 0 | 0 | - | -
CC1(COS(N)(=O)=O)CCCCC1 | 0 | 0 | - | -
O=C1C(Cc2c[nH]c3ccccc23)NC(=S)N1Cc1ccccc1 (configuration not stated) | - | 0 | 48% | 0
CSCCC(NC(=O)COc1ccccc1)C(=O)OC(C)C(=O)Nc1ccccc1C (configuration not stated) | 0 | 0 | - | -
CCCCn1c(-c2csc(CCC)c2)n[nH]c1=S | 9.1 | 0 | 0 | 172% | CHO-K1 Tl ctr=0;KCNQ1 pot spec=0;KCNQ2 pot confirm=20;Kir2-1 sel=0;KCNQ2 W236L pot=0
CCCCn1c(NC(=O)c2ccc(F)cc2)c(C#N)c2nc3ccccc3nc21 | 5.7 | 0 | 0 | 66% | CHO-K1 Tl ctr=103;KCNQ1 pot spec=0;KCNQ2 pot confirm=0;Kir2-1 sel=0;KCNQ2 W236L pot=0
Cc1ccc(N(CCCCN2C(=O)c3ccccc3C2=O)C(=O)c2ccc(Cl)s2)cc1 | - | 0 | - | -
COC(=O)n1c(=S)oc2cc(Cl)ccc21 | 8.4 | 0 | 0 | 0 | CHO-K1 Tl ctr=28;KCNQ1 pot spec=0;KCNQ2 pot confirm=0;Kir2-1 sel=0;KCNQ2 W236L pot=0
C[C@H](CO)NC(=O)[C@H](C)[C@H]1C[C@]1(C)[C@H](NC(=O)OCc1ccccc1)c1ccccc1 | 0 | 0 | - | -
O=C(NCCc1ccccc1Cl)C1CCC(=O)N(C2CCCCCC2)C1 (configuration not stated) | 0 | 0 | - | -
CC(=O)N1CCN(C(=O)CCC(=O)O)CC1 | 0 | 0 | - | -
COCCNC(=O)Cc1c(C)c2c(cc(C)c3c(C(C)(C)C)coc32)oc1=O | 0 | 0 | - | -
COc1ccc(C(CNC(=O)Nc2cccc(C)c2)N2CCN(C)CC2)cc1 (configuration not stated) | - | 0 | - | -
COc1cccc(-c2ccc(NC(=O)C3CCCN(Cc4cnc(C)n4C)C3)cc2)c1 (configuration not stated) | - | 0 | - | -
Cc1ccc(CSc2nnc(CCNC(=O)OC(C)(C)C)o2)cc1 | - | 0 | 29% | 0
SMILES | KCNQ2 enhance | KCNQ2 inh | Kir21 conf inh | HEK293 Tl flux | others
CCCCCCCC(=O)N/N=C/c1ccco1 | 11 | 0 | 0 | 0 | CHO-K1 Tl ctr=0.0;KCNQ1 pot spec=2.6;KCNQ2 pot confirm=59;Kir2-1 sel=0;KCNQ2 W236L pot=0
Cc1nn(-c2ccccc2)c2ncc(C(=O)c3cc(Cl)ccc3O)cc12 | - | 0 | - | -
O=C(NC(=S)N1CCN(c2nc(-c3ccccc3)cs2)CC1)c1cncc(Br)c1 | 17 | 0 | 0 | 247% | CHO-K1 Tl ctr=0;KCNQ1 pot spec=0;KCNQ2 pot confirm=18;Kir2-1 sel=0;KCNQ2 W236L pot=0
COc1nc(N)nc2nc[nH]c12 | 0 | 0 | - | -
CC(C)(C)NC(=O)CSc1nc(O)cc(=O)[nH]1 | - | 0 | - | -
CCN(Cc1ccccc1)S(=O)(=O)c1cc(C(=O)NCC2CCCCC2)ccc1OC | - | 0 | - | -
CN(C)S(=O)(=O)c1cc(NC(=O)CSc2nn(-c3ccc(Cl)cc3)c(=S)s2)ccc1Cl | - | 0 | - | -
COc1ccccc1Nc1nc(N)nc(CN2CCN(c3ccccc3F)CC2)n1 | 0 | 0 | - | -
CCCOc1ccc(C(=O)NC2CCSc3ccccc32)cc1 (configuration not stated) | - | 0 | - | -
COc1ccc(-c2cc(C(F)(F)F)nc(-n3ccnc3C)n2)cc1 | - | 0 | - | -
Cc1ccc(S(=O)(=O)CCC(=O)OCC(=O)NCC(=O)Nc2c(C)cc(C)cc2C)cc1 | 0 | 0 | - | -
Cc1nc(N)nc(N)c1CCCc1ccc(Cl)c(Cl)c1 | - | 0 | 37% | 68%
O=C(O)COc1ccc(=O)n(-c2ccccc2)n1 | 0 | 0 | - | -
O=C1OC(c2ccccc2)=NC12CC2c1ccc(Cl)cc1 (configuration not stated) | - | 0 | - | -
COc1ccc(N(CC(=O)N2CCc3ccccc3C2)S(=O)(=O)c2ccccc2)cc1 | - | 0 | - | -
O=C(CSCc1ccc(F)cc1)NCc1ccc2c(c1)OCO2 | - | 0 | - | -
Cc1ccccc1OCC(=O)Nc1ccccc1N1CCOCC1 | 0 | -6.5 | 50% | 0
Cc1ccc(C)c(NC(=O)c2cc([N+](=O)[O-])cc([N+](=O)[O-])c2)c1 | - | 0 | - | -
Cc1ccc(S(=O)c2snnc2C)cc1 (configuration not stated) | - | 0 | - | -
OC(COc1c(F)cc(Br)cc1F)CN1CCc2ccccc2C1 (configuration not stated) | - | 0 | 26% | 0
